The text below walks through data of the OligoGym collection.

What all share (assay): pooled miR-30 sensor sort-seq; sequence = guide strand
What all share (conditions): shRNA

The target in experiment [1] is ZFHX4.
For experiment [2], the target named is ZFAND6.
For experiment [3], the target named is ZFAND2A.
The target of experiment [4] is ZFP62.
Experiment [5] has as its target ZDHHC6.
In experiment [6] the target is ZMAT5.
The target in experiment [7] is ZMYM3.
Experiment [8] deals with ZNF100.
For experiment [9], the target named is ZNF135.
Also: reference of the scale not given here.

Sequence ATCGCTAACACAACCATCGAAT registered a sensor-assay potency score (higher = more potent) in experiment [1] of -0.685.

In experiment [2], TACTACTATTCTGTCTTTGAAG returned a sensor-assay potency score (higher = more potent) of -0.924.

With TTTTACTGGAAGAAAATCTAGC, the sensor-assay potency score (higher = more potent) in [3] was -0.26.

In turn, TTGCTTGTTCGAATGTACCGTT came in with a sensor-assay potency score (higher = more potent) in experiment [1] of 0.0955.

For the sequence TACTGGGACGAGCACATCCTTC, in [3], the sensor-assay potency score (higher = more potent) was -1.34.

Take TTACAGAGTGGGCATACTGGGA: the sensor-assay potency score (higher = more potent) in experiment [3] is -0.899.

For TTTATTTCTCTGTCGTTCCTTA, the sensor-assay potency score (higher = more potent) in experiment [1] was 0.274.

The sequence TTTGCCACAGACATCACACTTG displayed a sensor-assay potency score (higher = more potent) in experiment [4] of 0.373.

For TTTGTCATCGCAGACCTCCGTG, in experiment [1], the sensor-assay potency score (higher = more potent) was -0.26.

In the case of TAGAGCTACTATCACTTCCTAC, the sensor-assay potency score (higher = more potent) in experiment [1] was -0.103.

In experiment [3], TTCTGAACAATGCTTCCCCAAA displayed a sensor-assay potency score (higher = more potent) of -1.18.

In turn, TTTGTTGCTGAGGACGTCCTGA returned a sensor-assay potency score (higher = more potent) in experiment [1] of -0.337.

Regarding TTTCTCAGCAGCATCGGCTTTG, the sensor-assay potency score (higher = more potent) in [2] is -0.787.

In experiment [3], TTCTCTTTCTTCTTCCCAGGGT returned a sensor-assay potency score (higher = more potent) of 0.483.

In turn, TTTGTTACCAATACTATCGGTG showed a sensor-assay potency score (higher = more potent) in [1] of -0.044.

For TTTTCACCAACAACTACTGGAT, the sensor-assay potency score (higher = more potent) in experiment [2] is -0.128.

The sequence TAGCATACTGAACACATGCCAT had a sensor-assay potency score (higher = more potent) in [2] of -0.592.

As for TTCTTCTGTACCTTCTGCCTGT, the sensor-assay potency score (higher = more potent) in [1] came to 0.382.

Consider TTGAAGTTCAGCTTCACTCAGT, for which, in [1], the sensor-assay potency score (higher = more potent) worked out at 0.0714.

As to TTTTCTAGGGAACCAACCCCTT, the sensor-assay potency score (higher = more potent) in experiment [5] was -1.12.

TTCTGCTTGAGAAAAAAGCTTT: in experiment [4], the sensor-assay potency score (higher = more potent) was -0.449.

Take TAGATGAAGATGTAGAGTCTAA: the sensor-assay potency score (higher = more potent) in [2] is -0.473.

On to AGTCTTTTCTGAACAATGCTTC, for which the sensor-assay potency score (higher = more potent) in experiment [3] is -1.25.

In experiment [3], TACCATCTGCAGCATCTCTTTC came in with a sensor-assay potency score (higher = more potent) of -0.989.

Turning to AAGATGTAGAGTCTAATGCTGA, the sensor-assay potency score (higher = more potent) in [2] is -0.785.

Regarding TTGATCTTGCAGTGTGTCGGGG, in [1], the sensor-assay potency score (higher = more potent) amounted to 0.234.

Regarding TCTTCTATTACTTTATAGCGAA, in experiment [5], the sensor-assay potency score (higher = more potent) was -0.958.

On to TAACATTTCACATTCTTGCATG, for which the sensor-assay potency score (higher = more potent) in [1] is -0.369.

TTCCTGCACATGAAACAGCGAT came in with a sensor-assay potency score (higher = more potent) in [2] of -1.19.

For TTTCTGAACAATGCTTCCCCAA, the sensor-assay potency score (higher = more potent) in [3] is -0.747.

TTATTCTACCATTACTACTATT showed a sensor-assay potency score (higher = more potent) in [2] of -1.18.

In experiment [2], TAGAGTCTAATGCTGACTGGGC yielded a sensor-assay potency score (higher = more potent) of -0.0965.

As to TCTACCATTACTACTATTCTGT, in experiment [2], the sensor-assay potency score (higher = more potent) stood at 0.0585.

TTGTGTACATCTGAGTAACGGT returned a sensor-assay potency score (higher = more potent) in experiment [2] of -0.562.

Regarding TACTGGAAGAAAATCTAGCTGC, the sensor-assay potency score (higher = more potent) in experiment [3] is 0.313.

In experiment [3], TTGGGCACATACCATCTGCAGC had a sensor-assay potency score (higher = more potent) of -1.16.

Consider TTCCATAAAATCCACAGCCAGT, for which, in experiment [2], the sensor-assay potency score (higher = more potent) was -1.07.

TTGAGTGTGAGATGTAGGCTTT yielded a sensor-assay potency score (higher = more potent) in [4] of -0.179.

In experiment [1], TTGCTCTCTGACATCTTGCTAG had a sensor-assay potency score (higher = more potent) of -0.546.

Consider TCTCTTTCTTCTTGCAGCCCTC, for which the sensor-assay potency score (higher = more potent) in experiment [3] was -1.15.

Regarding TCTCGCTCTGACATGTGGGAAA, the sensor-assay potency score (higher = more potent) in experiment [6] was -1.37.

On to TTGGACTTCATCTCCACCTTGC, for which the sensor-assay potency score (higher = more potent) in [7] was determined as 0.519.

TTTGTTATCATGTTCTTTGTGC gave a sensor-assay potency score (higher = more potent) in [8] of 0.633.

In turn, TACTGGAAGACAGTGGTTCTGA had a sensor-assay potency score (higher = more potent) in experiment [6] of 0.107.

Turning to TTGTCTGTGCTCTCCAAGGTAG, the sensor-assay potency score (higher = more potent) in experiment [7] was -0.839.

As to TTGAATTTGAAAATGTATGAAA, the sensor-assay potency score (higher = more potent) in [8] is -0.873.

Turning to TTGTTCTGCTCATCCAGCAAGA, the sensor-assay potency score (higher = more potent) in experiment [6] is -0.992.

In [7], TTGTTCAGTAGACACATCCTCA showed a sensor-assay potency score (higher = more potent) of 0.00931.

Sequence TCAAACGTCACTTGCTCCGGGT yielded a sensor-assay potency score (higher = more potent) in experiment [9] of -0.579.

Take TTGAGCTCAGCAGCTGAGCAGG: in experiment [7], the sensor-assay potency score (higher = more potent) was -1.2.

As to TTAGTGAGGGCTGAGGACCAGT, the sensor-assay potency score (higher = more potent) in experiment [8] was -0.895.

In turn, TTGTACAGCAGCACACAGCCTT displayed a sensor-assay potency score (higher = more potent) in [7] of -0.282.

In experiment [7], TTGACCACAGATCCCATCCTGC yielded a sensor-assay potency score (higher = more potent) of -0.277.

TTTCCTATACAAACCCTGCTGA came in with a sensor-assay potency score (higher = more potent) in [8] of -0.0321.

The sequence TTCAAAATAAGACTGCACCAGA registered a sensor-assay potency score (higher = more potent) in experiment [8] of 0.0757.

TTTGTAACTGTAAATTGTCATG: the sensor-assay potency score (higher = more potent) in [8] is -1.22.

For the sequence AAACAGGTCACAGTCTTCCAGG, in experiment [7], the sensor-assay potency score (higher = more potent) was -1.1.

Consider TGTTCGATAAGTGCTGAGCTGT, for which the sensor-assay potency score (higher = more potent) in experiment [9] was -0.66.

Sequence TATTTCTTCAGAGATGCCTTGC gave a sensor-assay potency score (higher = more potent) in [9] of 0.235.

For TACACTGGGATTAATGTCCAGA, the sensor-assay potency score (higher = more potent) in experiment [7] was -0.579.
